Screening results deposited in PubChem BioAssay by National Center for Advancing Translational Sciences (NCATS).
TR SRC2 fluor cs: counter-screen for TRb-SRC2 inhibitors: fluorescence interference; TRb/SRC2 Texas Red total fluorescence interference; Potency, µM (highest dose often 106 µM); 0.29% of 280,000 active; AID 1479; active means well fitted curve in either direction with a large enough effect; inconclusive means small, poorly fitted or top-dose-only effect
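Human TRβ ligand-binding domain (0.6 uM) and Texas Red SRC2 peptide (20 nM) in Tris buffer with 1 uM T3 and 5% DMSO were incubated with pinned compound for 5 hr at ambient temperature. Total fluorescence was computed as S + 2P (555/632 nm).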
TRb-SRC2 inh: TRbeta-SRC2 interaction inhibition. TRbeta-SRC2 peptide binding, fluorescence polarization; receptor liganded with 1 µM T3. Potency, µM (titrated, usually from 106 µM), actives largely listed as inhibitors. P10828. 0.065% of 280,000 active; further: nearly all actives have a fitted effect of over 50% in size
Target sequence (P10828 whole entry, looked up): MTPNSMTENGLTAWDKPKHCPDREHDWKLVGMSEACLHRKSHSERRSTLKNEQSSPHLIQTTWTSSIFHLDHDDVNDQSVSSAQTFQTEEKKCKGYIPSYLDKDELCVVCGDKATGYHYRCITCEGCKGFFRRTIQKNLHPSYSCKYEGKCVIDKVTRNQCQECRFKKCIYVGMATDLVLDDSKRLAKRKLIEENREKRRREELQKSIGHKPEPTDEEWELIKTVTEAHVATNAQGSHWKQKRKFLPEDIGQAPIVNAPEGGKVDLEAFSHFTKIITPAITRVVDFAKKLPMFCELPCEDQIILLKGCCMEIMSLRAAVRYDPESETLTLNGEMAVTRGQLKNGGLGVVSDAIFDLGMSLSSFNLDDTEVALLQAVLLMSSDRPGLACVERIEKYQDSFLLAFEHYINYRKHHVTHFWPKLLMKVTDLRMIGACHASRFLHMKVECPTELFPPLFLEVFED
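Decrease in fluorescence polarization of 20 nM Texas Red SRC2 coactivator peptide flagged inhibition of its binding to 0.6 uM TRb LBD; 1 uM T3 included, incubation 5 hr, ex 555/em 632 nm.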
Tau fibril ThT: blocks human tau fibril formation measured by thioflavin T. 2.1% of 270,000 active. Potency, µM (highest dose often 57.4 µM), usual class: inhibitors. recombinant tau K18 P301L, heparin-induced fibrillization, ThT fluorescence; further: nearly all actives have a fitted effect of over 55% in size
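Heparin-induced fibrillization of the P301L-mutant K18 repeat-domain fragment of human tau was followed by ThT binding in quantitative high-throughput format.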
Tau fluor counter: counter-screen for tau fibril formation inhibitors; 0.93% of 280,000 active; Potency, µM (top dose mostly 57.7 µM); tau K18 P301L Alexa594 fluorescence, heparin fibrillization; further: nearly all actives have a fitted effect of over 55% in size
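Human tau K18 P301L (15 uM unlabeled, 0.24 uM Alexa 594-labeled) in 100 mM sodium acetate pH 7 with 20 uM heparin, 6 hr at 37 C. ThT 30 uM added, 1 hr ambient; Alexa 594 FP and total fluorescence read at 555/632 nm.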
Tau fibril FP: blocks human tau fibril formation measured by polarization | K18 P301L tau heparin fibrillization, Alexa594 FP, 6 h | Potency, µM (series often up to 57.7 µM), hits mostly inhibitors | 0.39% of 280,000 active; further: nearly all actives have a fitted effect of over 55% in size
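Recombinant K18 P301L […], labeled with Alexa 594 at 0.24 uM over 15 uM unlabeled; heparin inducer 20 uM final; 37 C, 6 hr; FP endpoint.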
GoLoco inh red: RGS12 GoLoco-Gai1 interaction inhibition. P63096. Gai1:RGS12 GoLoco peptide FP, rhodamine, 10 min. Potency, µM (series often up to 61.6 µM), hits mostly inhibitors. 0.44% of 230,000 active; active means well fitted inhibition curve with a large enough effect, not every such curve was filed as active; inactive means no such curve, though single readings can be large or run the other way; further: nearly all actives have a fitted effect of over 30% in size
Of the large screens only hits and unclear results are named; the others gave an inactive call; [ ] = another dose, or the depositor's remark. Hits are enriched below; roughly 3.2% of the tested compounds scored in any of these assays. Unless noted, the call rests on the fitted dose curve; in most records, active means well fitted curve in the direction sought with a large enough effect; inconclusive means small, poorly fitted or top-dose-only effect, or another doubt; inactive means no such curve, though single readings can be large; an effect the other way counts as inactive or inconclusive.

O=C(c1cccs1)c1no[n+]([O-])c1C(=O)c1cccs1	Tau fibril ThT inconclusive, Tau fluor counter inconclusive, Tau fibril FP inconclusive
COc1cc(/C=C2\SC(=N)N(c3ccc4c(c3)OCO4)C2=O)cc(OC)c1O	Tau fibril ThT 3.2µM, Tau fluor counter inconclusive
COc1ccc(-c2noc(CSc3nnc(-c4ccncc4)n3-c3ccc(C)cc3)n2)cc1	Tau fibril ThT inconclusive (no result: GoLoco inh red)
CC(=O)NN1C(=O)/C(=C\c2ccc(C)cc2)SC1=S	Tau fibril ThT inconclusive
CCOc1ccc(-c2cc(N)n(S(=O)(=O)c3ccc(OC)c(OC)c3)n2)cc1	Tau fluor counter inconclusive
C[C@@]12CCC3c4ccc(OC5C=CC(c6ccccc6)OC5CO)cc4CCC3C1CCC2=O (some centres not stated)	Tau fibril ThT inconclusive (no result: GoLoco inh red)
O=C(CNc1ccc2ccccc2c1)N/N=C/c1cc2ccccc2nc1Cl	Tau fibril ThT inconclusive, Tau fluor counter 13µM[quencher]
COc1cc(NC(=O)c2cc3c(Cl)nc4ccccc4c3s2)cc(OC)c1OC	Tau fibril ThT inconclusive, Tau fluor counter 8.91µM[quencher]
CN(C)CCNC(=O)c1ccc(-n2c(-c3ccccc3)cc3c2CCCCC3)cc1	Tau fluor counter inconclusive, Tau fibril FP 22.4µM (no result: GoLoco inh red)
COc1cc([N+](=O)[O-])ccc1NC(=O)Nc1ccc2c(c1)OCCO2	Tau fibril ThT 12.6µM, Tau fluor counter 15.8µM[quencher], Tau fibril FP inconclusive
CC[C@H]1[C@@H]2C=C[C@@H]3[C@H]4C/C=C\C(=O)NCCC[C@@H]5NC(=O)C(=C5O)C(=O)CC[C@@H]4C[C@@H]3[C@H]2C[C@H]1C	none
CCN(CC)c1ccc(C(=O)Nc2ccccc2)cc1[N+](=O)[O-]	Tau fibril ThT 16µM, Tau fluor counter inconclusive
Cc1c(C(=O)c2no[n+]([O-])c2C(=O)c2cnn(C)c2C)cnn1C	Tau fibril ThT 14.1µM, Tau fibril FP inconclusive
CC(=O)N(C1=C(Cl)C(=O)c2ccccc2C1=O)C1CCCCC1	Tau fibril ThT 4µM, Tau fluor counter inconclusive
S=C(c1ccc(-c2ccc(Cl)cc2)o1)N1CCCCC1	Tau fibril ThT inconclusive
FC(F)(F)c1cccc(NC(=S)Nc2ccc(Cl)c(Cl)c2)c1	Tau fibril ThT inconclusive, Tau fluor counter 18µM[quencher], Tau fibril FP 22µM
Cn1cc(C=O)c2ccccc21	none
Cc1ccc(-c2noc(CSc3nnc(C)n3-c3ccc(C)c(C)c3)n2)cc1	none (no result: GoLoco inh red)
CCc1cccc(NC(=O)C2CCCN2S(=O)(=O)c2ccc3c(c2)n(C)c(=O)c(=O)n3C)c1 (configuration not stated)	Tau fibril ThT inconclusive
CCCN1CCc2c(sc(NC(=S)NC(=O)c3ccccc3)c2C#N)C1	Tau fibril ThT 16µM, Tau fluor counter inconclusive
CCNc1cc(N2CCN(C3CCCCC3)CC2)c2noc3c2c1C(=O)c1ccccc1-3	Tau fibril ThT inconclusive (no result: GoLoco inh red)
COc1cc(/C=C2\SC(=O)N(c3ccccc3Cl)C2=O)cc([N+](=O)[O-])c1O	Tau fibril ThT 4µM, Tau fluor counter 16µM[quencher]
Nc1ccc(N2CCCCC2)cc1N1CCCCC1	Tau fibril ThT inconclusive, Tau fluor counter inconclusive, Tau fibril FP inconclusive
O=C(C[n+]1ccc(CCSc2ccc(F)cc2)cc1)c1ccccc1	Tau fibril ThT 28.2µM, Tau fibril FP inconclusive
N#CC1=C2SCN(Cc3ccco3)CN2C(=O)CC1c1cccc2ccccc12 (configuration not stated)	Tau fibril ThT 17.8µM, Tau fibril FP inconclusive
CC1=NOC(=O)/C1=C/c1ccc(-c2ccc(Cl)cc2)o1	Tau fibril ThT 17.8µM, Tau fluor counter inconclusive
COc1ccc(C(=O)/C=C/c2ccc(OC)cc2OC)c(O)c1	Tau fibril ThT 18µM
c1ccc(OCCOc2ccccc2)cc1	none (no result: Tau fibril ThT, Tau fluor counter, Tau fibril FP, GoLoco inh red)
Cc1ccccc1C(=O)Oc1ccc(-c2csnn2)cc1	Tau fibril ThT inconclusive
CCOc1ccc(NC(=S)NNC(=S)Nc2cccc(C(F)(F)F)c2)cc1	Tau fibril ThT 32µM, Tau fluor counter 28µM[quencher], Tau fibril FP inconclusive
CCOc1ccc(/C=C2\SC(=S)N(C)C2=O)cc1OC	Tau fibril ThT inconclusive
